Only some compounds are listed: those with a hit (about 3.6% of all), similar ones and a draw of the others.
HSF1 activator: increases HSF-1 driven luciferase reporter signal; NIH3T3-HGL HSF-1 luciferase reporter, MG132, 8 h; 100% = twice DMSO control signal; activation, % at 9 µM; 300,000 tested, 1.7% active; AID 504408;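 active = mean replicate activation of at least 50% with a set share of replicates each reaching 50%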;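 also: 0% = median of the neutral control wells and 100% = twice that signal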
HSF1 inh: HSF1 inhibition; NIH3T3-HGL HSE-luciferase, MG132-induced, luminescence 8 h; stronger effect = lower value; 300,000 tested, 0.77% active; activity change, negative = inhibition, % at 7.5 µM (by protocol); AID 2098;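 active = more than half of replicate wells show activity change below -50%, luminescence cut by over half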;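 also: luciferase reports HSF-1 transcriptional activity via heat shock element; 0% = median of DMSO wells and -100% = zero luminescence signal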
LGR2 inh: blocks bursicon-induced cAMP signaling via Drosophila LGR2 | inhibition, % at 9.99 µM | HEK293 LGR2, CRE-luciferase, bursicon-stimulated, 4 h | AID 720647 | 380,000 tested, 0.35% active;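 active = drop in luminescence signal, shown as inhibition above about 50% in the replicate tests, limit read from the data, passing the limit was not always enough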;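 also: agonist challenge used bursicon conditioned medium at about half maximal strength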
TWEAK Fn14 block: inhibitors of TWEAK-Fn14 interaction signaling; TWEAK-stimulated Fn14 reporter cells, luciferase luminescence, 8 h; inhibition, % at 10 µM; 360,000 tested, 2% active; AID 1159606; in the data active = inhibition above about 50%
LMP1 NFkB inh: reduces LMP1-driven NF-kappaB luciferase signal | LMP1-induced NF-kappaB luciferase reporter cells, luminescence | inhibition, % at 12.5 µM | 350,000 tested, 0.69% active; in the data active = inhibition above about 41%;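 also: 0% = neutral control wells and 100% = reference inhibitor control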
TROY signal inh: TROY signaling inhibition; AID 1347056; Q293 LMP1-TROYcd NF-kB luciferase reporter, 4 h; inhibition, % at 10 µM; 360,000 tested, 0.98% active;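 active = compounds whose plate-normalised and pattern-corrected inhibition of the luciferase reporter signal at the single screening dose is 50% or more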
Numbers without * were called inactive; ? = inconclusive; / = not tested or not shown.

SMILES	HSF1 activator	HSF1 inh	LGR2 inh	TWEAK Fn14 block	LMP1 NFkB inh	TROY signal inh
O=C1CSC(c2ccc(F)cc2)N1c1nc2ccccc2s1 (configuration not stated)	14	9	-6	-17	62*	-20
Cn1ncc([N+](=O)[O-])c1C(=O)Nc1ccc(-c2nc3ccccc3o2)cc1	56*	19	-6	21	-18	-48
C[C@@H]1CN([C@@H](C)CO)C(=O)c2cc(NS(=O)(=O)c3ccc(F)cc3)ccc2O[C@@H]1CN(C)C(=O)Nc1cccc2ccccc12	/	/	8	/	/	/
CCC(=O)NC(=S)Nc1ccc(NC(=O)COc2ccc(Cl)cc2Cl)cc1	53*	31	-35	-24	-24	-25
CCCC(NCC(O)COc1ccc(-c2ccccc2)cc1)c1ccccc1 (configuration not stated)	9	0	75*	-9	-11	22
C[C@@H]1CN([C@H](C)CO)C(=O)c2cccc(NS(C)(=O)=O)c2O[C@@H]1CN(C)S(=O)(=O)c1cn(C)cn1	/	/	9	/	/	/
O=C(C[C@H]1CC[C@@H]2[C@H](COC[C@@H](O)CN2C(=O)c2cccnc2)O1)NC1Cc2ccccc2C1	/	/	1	/	/	/
Nc1nc(-c2cccnc2)nc2sc3c(c12)CCCC3	80*	28	-37	-7	-14	-40
COc1ccccc1OCCSc1nc(N)cc(N)n1	21	10	/	-10	8	-23
CC(=O)Nc1cccc(NC(=S)Nc2cccc3ccccc23)c1	-8	-16	-67	-6	-25	3
CCNc1nc(N)nc(-c2cc(Cl)ccc2O)n1	47	12	/	64*	-40	1
O=C(Nc1ccc2c(c1)CCC2)c1cc2ccccc2o1	63*	26	-19	14	-36	-12
COc1ccc(-n2c(CCC(=O)O)ccc2-c2ccc(F)cc2)c(OC)c1	4	-1	-17	30	-1	51*
Cc1ccc(S(=O)(=O)Nc2ccc(NC(=O)Nc3cccc(C(F)(F)F)c3)cc2)cc1	2	2	14	86*	-6	41
O=C(Nc1ccccc1F)N1CC(=O)N2[C@@H](CO)[C@H](c3ccc(C#Cc4ccccc4)cc3)[C@@H]2C1	/	/	18	/	/	/
O=C(CSCC(=O)Nc1nc(-c2ccc3c(c2)OCO3)cs1)Nc1nccs1	33	16	-7	46	85*	25
Cc1ccnc(Nc2nc(-c3ccccc3)cs2)c1	42	37	17	53*	-54	8
CC(=O)Nc1cccc(-c2csc(Nc3ccccn3)n2)c1	1	-5	/	58*	-34	2
Cc1cc(C)nc(OC(C(=O)O)C(OCCc2ccccc2)(c2ccc(F)cc2)c2ccc(F)cc2)n1 (configuration not stated)	4	3	-2	38	4	38
C[C@@H]1CCCCO[C@@H](CN(C)S(=O)(=O)c2cn(C)cn2)[C@H](C)CN([C@H](C)CO)C(=O)c2cc(NC(=O)Cc3ccccc3)ccc2O1	/	/	-6	/	/	/
CC(C)NC(=O)N(C)C[C@H]1Oc2c(NC(=O)c3nc4ccccc4s3)cccc2C(=O)N([C@@H](C)CO)C[C@@H]1C	/	/	12	/	/	/
Cc1ccc(NC(=O)C2CCCN(c3ncccn3)C2)cc1F (configuration not stated)	60*	23	-53	-24	-41	-32
O=C1NCC2=C1C(c1ccc(Br)cc1)Nc1ccccc1N2 (configuration not stated)	51*	28	/	-18	-9	-62
Cc1cccc(N(C)S(=O)(=O)c2ccc3c(c2)C(C)(C)C(=O)N3C)c1	7	-1	-4	88*	4	-13
Nc1c(-c2ccc(Cl)cc2)cnn1-c1cccc(C(F)(F)F)c1	30	14	/	-1	-36	-30
SMILES	HSF1 activator	HSF1 inh	LGR2 inh	TWEAK Fn14 block	LMP1 NFkB inh	TROY signal inh
Nn1c(SCc2cccc3ccccc23)nnc1-c1ccco1	28	4	/	-7	2	-14
Cc1cc(/C=C(/C#N)c2cccc(Cl)c2)c(C)n1C	67*	32	12	-16	-2	2
CCOC(=O)c1nc(C)nc(Sc2n[nH]c(-c3cc(C(F)(F)F)cc(C(F)(F)F)c3)n2)c1C	33	1	/	-41	-5	59*
CO[C@H]1CN(C)C(=O)c2cc(NC(=O)C3CCCCC3)ccc2OC[C@H](C)N(C)C[C@@H]1C	/	/	-2	/	/	/
COc1ccc(S(=O)(=O)Nc2ccc3c(c2)CC(=O)N([C@H](C)CO)C[C@H](C)[C@H](CN(C)Cc2ccc4c(c2)OCO4)O3)cc1	/	/	9	/	/	/
Cc1ccc(/C(N)=N/OC(=O)c2ccc(C)cc2Cl)cc1	-70	-63*	59*	85*	10	75*
COc1ccc(C(=O)N/N=C/c2ccc(OC)c(CN3CCCc4ccccc43)c2)cc1	10	19	-4	58*	-2	-13
C[C@@H]1CN([C@H](C)CO)S(=O)(=O)c2ccc(C#CC3(O)CCCC3)cc2O[C@H]1CN(C)C(=O)c1ccncc1	/	/	0	/	/	/
COc1cccc(Nc2nc(NCC3CCCO3)c3ccccc3n2)c1 (configuration not stated)	-10	-7	/	88*	-15	43
O=C(O)CCc1nc2ccccc2c(=O)[nH]1	4	-9	4	2	-6	17
COc1cccc(Cn2c(=O)sc3ccccc3c2=O)c1	81*	46	-10	-14	-17	-20
O=C(CS(=O)(=O)c1ccccc1)c1cc2ccccc2oc1=O	57*	37	/	7	0	20
O=C(/C=C/Nc1ccc(F)cc1Br)c1ccccc1	-71	-66*	94*	90*	48*	77*
COCCNC(=O)[C@@H]1[C@@H](CO)[C@@H]2Cn3c(ccc(-c4ccccc4F)c3=O)[C@@H]2N1C(=O)C1CCCC1	/	/	-13	/	/	/
O=C([C@@H]1[C@@H](CO)[C@@H]2Cn3c(ccc(-c4ccncc4)c3=O)[C@H]1N2Cc1cccnc1)N1CCOCC1	/	/	13	/	/	/
S=C(Nc1ccc(Oc2ccccc2)cc1)NC1CCCC1	21	-8	-12	-21	9	-24
Cc1ccc(C(NC(=O)NC(C)c2ccccc2)C(Cl)(Cl)Cl)cc1F (configuration not stated)	5	-3	?	55*	10	58*
CCOC(=O)Nc1ccc2c(c1)N(C(=O)CCN1CCOCC1)c1ccccc1S2=O (configuration not stated)	80*	51	/	14	22	30
CC(C)NC(=O)Nc1ccc2c(c1)C(=O)N([C@@H](C)CO)C[C@H](C)[C@@H](CN(C)S(C)(=O)=O)OCCCC[C@@H](C)O2	/	/	6	/	/	/
Oc1ccc(CN2CCCCC2)c2cccnc12	-56	?	12	1	-2	-16
O=[N+]([O-])c1ccc(N/N=C/c2sc(N3CCOCC3)nc2-c2ccccc2)c(S(=O)(=O)Nc2ccccc2Cl)c1	/	/	?	69*	35	49
CCCC(CCC(=O)Nc1nccs1)C(=O)O (configuration not stated)	53*	7	-16	-2	-2	2
c1ccc(-n2cc(CN3CCC(N4CCOCC4)CC3)c(-c3ccc4c(c3)OCO4)n2)cc1	-3	-4	-6	-24	-7	-16
C[C@@H]1CN([C@@H](C)CO)S(=O)(=O)c2ccc(-c3cccnc3)cc2O[C@@H]1CN(C)C(=O)NC1CCCC1	/	/	4	/	/	/
CCCNC(=O)C[C@H]1CC[C@H]2[C@@H](COC[C@@H](O)CN2Cc2cccc(F)c2)O1	/	/	-8	/	/	/

Compound activity deposited in PubChem BioAssay by several laboratories.
